Results taken from ChEMBL document CHEMBL1961873, “Compounds: GSK PKIS; Assays: Nanosyn kinase panel” (2012).

How the values were obtained:
[1] = biological target: T1, Inhibitor of nuclear factor kappa-B kinase subunit epsilon (Homo sapiens) (UniProt Q14164); details: at 1 µM;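 further: reported values are averaged percent inhibition figures against human IKKε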
T1 sequence (whole entry): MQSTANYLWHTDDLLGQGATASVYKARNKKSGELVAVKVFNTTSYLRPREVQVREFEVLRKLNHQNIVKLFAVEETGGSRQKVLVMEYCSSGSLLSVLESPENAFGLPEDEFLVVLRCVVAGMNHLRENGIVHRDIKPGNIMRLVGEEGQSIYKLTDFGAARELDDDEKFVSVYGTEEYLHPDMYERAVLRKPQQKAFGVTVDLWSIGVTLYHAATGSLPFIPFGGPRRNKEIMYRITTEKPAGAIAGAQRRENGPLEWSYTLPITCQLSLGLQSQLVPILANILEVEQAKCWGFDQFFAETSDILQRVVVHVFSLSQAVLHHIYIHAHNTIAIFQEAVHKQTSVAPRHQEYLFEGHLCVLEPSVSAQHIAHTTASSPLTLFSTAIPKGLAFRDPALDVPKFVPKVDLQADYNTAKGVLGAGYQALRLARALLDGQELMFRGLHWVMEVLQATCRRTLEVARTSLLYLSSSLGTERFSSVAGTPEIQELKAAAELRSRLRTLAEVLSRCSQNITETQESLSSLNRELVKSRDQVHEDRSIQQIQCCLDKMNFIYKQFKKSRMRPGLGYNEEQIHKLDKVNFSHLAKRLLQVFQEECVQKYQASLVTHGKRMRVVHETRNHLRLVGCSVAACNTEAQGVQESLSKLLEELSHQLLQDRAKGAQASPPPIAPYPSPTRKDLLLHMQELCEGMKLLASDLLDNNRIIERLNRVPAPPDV

[2] = biological target: T2, Serine/threonine-protein kinase Nek1 (Homo sapiens) (UniProt Q96PY6); details: at 0.1 µM
T2 sequence (whole entry): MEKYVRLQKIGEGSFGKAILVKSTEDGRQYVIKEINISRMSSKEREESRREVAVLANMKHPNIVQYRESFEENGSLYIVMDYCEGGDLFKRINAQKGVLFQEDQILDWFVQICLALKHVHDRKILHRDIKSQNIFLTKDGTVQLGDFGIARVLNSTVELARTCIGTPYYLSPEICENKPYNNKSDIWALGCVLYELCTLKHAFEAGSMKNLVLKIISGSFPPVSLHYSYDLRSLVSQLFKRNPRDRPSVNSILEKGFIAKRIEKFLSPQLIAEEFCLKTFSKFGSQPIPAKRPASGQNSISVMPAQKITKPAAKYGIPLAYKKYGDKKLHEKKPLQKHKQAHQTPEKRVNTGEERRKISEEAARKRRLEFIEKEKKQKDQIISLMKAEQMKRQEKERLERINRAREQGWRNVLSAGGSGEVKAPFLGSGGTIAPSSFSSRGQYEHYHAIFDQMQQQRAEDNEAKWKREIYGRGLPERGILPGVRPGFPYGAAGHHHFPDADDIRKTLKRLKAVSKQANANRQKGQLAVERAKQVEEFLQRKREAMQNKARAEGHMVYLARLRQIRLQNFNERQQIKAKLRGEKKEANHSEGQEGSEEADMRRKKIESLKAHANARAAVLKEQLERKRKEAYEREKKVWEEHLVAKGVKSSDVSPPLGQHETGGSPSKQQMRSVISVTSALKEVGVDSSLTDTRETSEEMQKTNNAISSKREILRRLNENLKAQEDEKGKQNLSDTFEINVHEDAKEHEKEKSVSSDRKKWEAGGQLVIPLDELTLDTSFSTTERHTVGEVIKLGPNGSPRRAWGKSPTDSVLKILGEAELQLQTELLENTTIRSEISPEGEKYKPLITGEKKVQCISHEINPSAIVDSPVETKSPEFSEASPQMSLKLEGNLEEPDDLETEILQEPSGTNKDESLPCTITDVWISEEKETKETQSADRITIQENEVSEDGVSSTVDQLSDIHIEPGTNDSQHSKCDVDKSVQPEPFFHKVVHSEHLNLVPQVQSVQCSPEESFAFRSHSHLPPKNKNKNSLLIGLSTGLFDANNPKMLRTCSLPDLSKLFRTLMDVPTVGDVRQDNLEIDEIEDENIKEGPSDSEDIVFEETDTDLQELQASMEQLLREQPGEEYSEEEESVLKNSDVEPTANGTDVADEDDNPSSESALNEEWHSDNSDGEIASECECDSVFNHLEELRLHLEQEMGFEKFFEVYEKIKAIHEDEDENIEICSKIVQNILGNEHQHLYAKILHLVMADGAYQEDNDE

[3] = biological target: T2, Serine/threonine-protein kinase Nek1 (Homo sapiens); details: at 1 µM
[4] = biological target: T3, Serine/threonine-protein kinase Nek2 (Homo sapiens) (UniProt P51955); details: at 0.1 µM
T3 sequence (whole entry): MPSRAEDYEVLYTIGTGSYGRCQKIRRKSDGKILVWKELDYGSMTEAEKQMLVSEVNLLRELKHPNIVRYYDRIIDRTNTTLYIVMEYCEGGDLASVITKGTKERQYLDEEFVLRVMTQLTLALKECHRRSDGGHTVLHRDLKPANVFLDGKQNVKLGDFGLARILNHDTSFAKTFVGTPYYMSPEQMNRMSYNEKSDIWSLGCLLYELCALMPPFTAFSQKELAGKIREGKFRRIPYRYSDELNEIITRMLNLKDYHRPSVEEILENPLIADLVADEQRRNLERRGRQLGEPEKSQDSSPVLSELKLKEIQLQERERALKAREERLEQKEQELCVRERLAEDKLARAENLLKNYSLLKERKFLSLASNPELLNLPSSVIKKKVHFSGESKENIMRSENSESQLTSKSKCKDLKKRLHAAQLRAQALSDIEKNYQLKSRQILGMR

[5] = biological target: T3, Serine/threonine-protein kinase Nek2 (Homo sapiens); details: at 1 µM
[6] = biological target: Serine/threonine-protein kinase Nek6 (Homo sapiens) (UniProt Q9HC98); details: at 0.1 µM
Chain of Serine/threonine-protein kinase Nek6 (Homo sapiens) (Q9HC98 whole entry): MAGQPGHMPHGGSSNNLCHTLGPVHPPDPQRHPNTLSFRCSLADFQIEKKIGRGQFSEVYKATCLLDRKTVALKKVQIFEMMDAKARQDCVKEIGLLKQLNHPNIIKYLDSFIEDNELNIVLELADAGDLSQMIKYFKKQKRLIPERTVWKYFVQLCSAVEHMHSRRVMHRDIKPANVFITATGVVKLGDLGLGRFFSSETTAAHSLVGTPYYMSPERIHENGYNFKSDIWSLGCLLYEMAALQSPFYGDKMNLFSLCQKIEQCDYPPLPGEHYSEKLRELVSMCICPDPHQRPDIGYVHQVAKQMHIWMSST

[7] = biological target: Serine/threonine-protein kinase Nek6 (Homo sapiens) (UniProt Q9HC98); details: at 1 µM
[8] = biological target: Serine/threonine-protein kinase Nek7 (Homo sapiens) (UniProt Q8TDX7); details: at 0.1 µM
Chain of Serine/threonine-protein kinase Nek7 (Homo sapiens) (Q8TDX7 whole entry, looked up): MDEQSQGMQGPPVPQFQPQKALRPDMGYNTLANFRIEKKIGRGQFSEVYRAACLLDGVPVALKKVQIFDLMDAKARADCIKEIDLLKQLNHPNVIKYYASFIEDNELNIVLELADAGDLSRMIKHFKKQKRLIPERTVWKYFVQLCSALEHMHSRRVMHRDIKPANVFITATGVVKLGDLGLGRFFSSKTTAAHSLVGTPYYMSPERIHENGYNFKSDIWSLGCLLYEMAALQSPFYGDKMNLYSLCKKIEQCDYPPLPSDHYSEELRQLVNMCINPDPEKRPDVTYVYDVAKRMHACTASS

[9] = biological target: Serine/threonine-protein kinase Nek7 (Homo sapiens) (UniProt Q8TDX7); details: at 1 µM
[10] = biological target: T4, Serine/threonine-protein kinase Nek9 (Homo sapiens) (UniProt Q8TD19); details: at 0.1 µM
T4 sequence (whole entry): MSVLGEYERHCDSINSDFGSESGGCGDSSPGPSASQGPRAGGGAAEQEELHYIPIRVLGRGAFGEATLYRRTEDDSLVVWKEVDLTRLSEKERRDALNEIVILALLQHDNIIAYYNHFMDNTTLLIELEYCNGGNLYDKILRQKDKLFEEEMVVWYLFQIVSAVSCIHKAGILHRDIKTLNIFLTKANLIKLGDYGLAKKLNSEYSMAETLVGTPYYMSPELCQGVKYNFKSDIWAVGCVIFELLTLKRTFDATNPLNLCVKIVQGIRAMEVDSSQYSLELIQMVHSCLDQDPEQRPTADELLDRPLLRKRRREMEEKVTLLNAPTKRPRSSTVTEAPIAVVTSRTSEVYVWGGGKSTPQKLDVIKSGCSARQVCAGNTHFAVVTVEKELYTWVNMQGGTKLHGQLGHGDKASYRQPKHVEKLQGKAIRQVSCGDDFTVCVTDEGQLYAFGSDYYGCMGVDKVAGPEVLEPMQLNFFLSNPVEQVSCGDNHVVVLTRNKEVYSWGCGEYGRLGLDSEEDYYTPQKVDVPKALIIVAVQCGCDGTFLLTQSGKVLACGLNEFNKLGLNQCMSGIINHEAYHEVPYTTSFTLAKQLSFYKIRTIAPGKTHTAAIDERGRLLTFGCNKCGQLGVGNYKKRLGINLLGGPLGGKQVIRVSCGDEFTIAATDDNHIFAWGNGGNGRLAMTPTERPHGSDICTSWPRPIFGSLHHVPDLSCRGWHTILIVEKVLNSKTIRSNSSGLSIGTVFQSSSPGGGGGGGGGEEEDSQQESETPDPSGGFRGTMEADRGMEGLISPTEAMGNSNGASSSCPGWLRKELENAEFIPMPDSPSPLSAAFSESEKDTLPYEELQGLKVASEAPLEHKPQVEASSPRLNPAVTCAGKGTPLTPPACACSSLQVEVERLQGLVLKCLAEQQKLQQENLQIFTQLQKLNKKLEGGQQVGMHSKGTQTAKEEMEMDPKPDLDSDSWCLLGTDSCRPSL

[11] = biological target: T4, Serine/threonine-protein kinase Nek9 (Homo sapiens); details: at 1 µM
[12] = biological target: Serine/threonine-protein kinase PLK1 (Homo sapiens) (UniProt P53350); details: at 0.1 µM
Chain of Serine/threonine-protein kinase PLK1 (Homo sapiens) (P53350 whole entry): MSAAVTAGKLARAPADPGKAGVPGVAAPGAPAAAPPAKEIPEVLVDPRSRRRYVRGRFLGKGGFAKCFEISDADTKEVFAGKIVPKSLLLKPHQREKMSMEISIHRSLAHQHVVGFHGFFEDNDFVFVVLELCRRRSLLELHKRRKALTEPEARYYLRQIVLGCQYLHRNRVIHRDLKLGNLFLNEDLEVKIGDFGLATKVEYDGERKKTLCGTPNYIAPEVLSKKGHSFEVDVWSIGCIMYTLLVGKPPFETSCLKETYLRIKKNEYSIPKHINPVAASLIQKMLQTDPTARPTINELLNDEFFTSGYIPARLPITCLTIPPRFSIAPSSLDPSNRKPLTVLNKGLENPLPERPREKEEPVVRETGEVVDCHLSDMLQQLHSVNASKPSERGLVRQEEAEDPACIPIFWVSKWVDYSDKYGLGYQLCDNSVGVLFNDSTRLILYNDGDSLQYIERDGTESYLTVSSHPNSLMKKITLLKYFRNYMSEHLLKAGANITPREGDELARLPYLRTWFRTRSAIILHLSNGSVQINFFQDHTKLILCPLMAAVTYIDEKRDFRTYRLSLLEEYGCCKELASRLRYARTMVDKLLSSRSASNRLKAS

[13] = biological target: Serine/threonine-protein kinase PLK1 (Homo sapiens) (UniProt P53350); details: at 1 µM
[14] = biological target: T5, Dual specificity protein kinase TTK (Homo sapiens) (UniProt P33981); details: at 0.1 µM
T5 sequence (whole entry): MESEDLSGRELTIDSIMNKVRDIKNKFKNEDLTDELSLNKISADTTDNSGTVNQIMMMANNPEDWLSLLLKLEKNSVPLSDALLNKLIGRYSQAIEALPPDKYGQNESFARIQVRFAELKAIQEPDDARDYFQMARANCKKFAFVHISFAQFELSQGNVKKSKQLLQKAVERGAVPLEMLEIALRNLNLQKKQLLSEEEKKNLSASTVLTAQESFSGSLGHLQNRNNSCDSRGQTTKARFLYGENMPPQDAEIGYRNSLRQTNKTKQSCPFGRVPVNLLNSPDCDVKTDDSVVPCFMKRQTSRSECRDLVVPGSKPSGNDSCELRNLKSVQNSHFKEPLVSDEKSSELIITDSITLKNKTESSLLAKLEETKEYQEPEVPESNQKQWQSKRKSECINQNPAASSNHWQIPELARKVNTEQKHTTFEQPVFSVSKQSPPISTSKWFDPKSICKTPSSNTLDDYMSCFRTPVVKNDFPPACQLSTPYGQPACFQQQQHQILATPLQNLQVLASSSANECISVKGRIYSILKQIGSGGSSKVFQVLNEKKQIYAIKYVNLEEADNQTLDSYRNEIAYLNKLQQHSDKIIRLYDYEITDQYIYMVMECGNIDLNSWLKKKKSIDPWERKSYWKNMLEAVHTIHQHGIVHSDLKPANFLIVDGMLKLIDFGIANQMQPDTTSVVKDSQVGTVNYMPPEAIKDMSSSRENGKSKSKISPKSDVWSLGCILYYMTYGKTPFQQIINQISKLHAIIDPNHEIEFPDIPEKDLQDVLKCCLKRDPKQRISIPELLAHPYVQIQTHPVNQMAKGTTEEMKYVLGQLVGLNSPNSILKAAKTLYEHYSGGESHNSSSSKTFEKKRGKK

[15] = system: T6, Receptor-type tyrosine-protein kinase FLT3 (Homo sapiens), P36888 [D835Y]; details: at 1 µM
T6 sequence (whole entry): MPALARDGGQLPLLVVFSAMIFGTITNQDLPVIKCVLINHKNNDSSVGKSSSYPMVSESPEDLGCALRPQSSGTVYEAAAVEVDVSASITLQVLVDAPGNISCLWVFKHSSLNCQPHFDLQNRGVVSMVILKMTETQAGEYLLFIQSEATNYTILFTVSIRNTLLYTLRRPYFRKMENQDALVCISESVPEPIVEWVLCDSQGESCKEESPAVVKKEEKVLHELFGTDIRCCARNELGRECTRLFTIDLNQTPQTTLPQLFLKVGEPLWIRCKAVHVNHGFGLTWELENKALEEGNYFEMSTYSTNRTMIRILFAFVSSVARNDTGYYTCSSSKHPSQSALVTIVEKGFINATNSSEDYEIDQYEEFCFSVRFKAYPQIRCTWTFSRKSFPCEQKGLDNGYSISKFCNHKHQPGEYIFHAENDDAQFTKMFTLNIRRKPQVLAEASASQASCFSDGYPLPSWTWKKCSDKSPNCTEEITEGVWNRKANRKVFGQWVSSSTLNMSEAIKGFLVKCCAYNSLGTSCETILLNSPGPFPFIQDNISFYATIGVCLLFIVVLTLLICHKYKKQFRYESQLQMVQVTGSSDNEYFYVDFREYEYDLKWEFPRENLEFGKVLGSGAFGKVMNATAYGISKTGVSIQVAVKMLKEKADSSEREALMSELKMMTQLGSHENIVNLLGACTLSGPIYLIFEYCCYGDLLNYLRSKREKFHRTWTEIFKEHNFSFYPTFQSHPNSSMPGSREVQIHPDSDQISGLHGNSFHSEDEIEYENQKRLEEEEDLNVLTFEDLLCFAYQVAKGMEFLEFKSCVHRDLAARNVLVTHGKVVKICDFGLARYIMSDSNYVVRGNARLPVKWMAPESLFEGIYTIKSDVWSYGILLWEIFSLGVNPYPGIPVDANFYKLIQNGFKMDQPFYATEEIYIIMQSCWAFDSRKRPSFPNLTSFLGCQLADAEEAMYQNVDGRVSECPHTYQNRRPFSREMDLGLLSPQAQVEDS

[16] = biological target: Vascular endothelial growth factor receptor 3 (Homo sapiens) (UniProt P35916); details: at 0.1 µM
Chain of Vascular endothelial growth factor receptor 3 (Homo sapiens) (P35916 whole entry): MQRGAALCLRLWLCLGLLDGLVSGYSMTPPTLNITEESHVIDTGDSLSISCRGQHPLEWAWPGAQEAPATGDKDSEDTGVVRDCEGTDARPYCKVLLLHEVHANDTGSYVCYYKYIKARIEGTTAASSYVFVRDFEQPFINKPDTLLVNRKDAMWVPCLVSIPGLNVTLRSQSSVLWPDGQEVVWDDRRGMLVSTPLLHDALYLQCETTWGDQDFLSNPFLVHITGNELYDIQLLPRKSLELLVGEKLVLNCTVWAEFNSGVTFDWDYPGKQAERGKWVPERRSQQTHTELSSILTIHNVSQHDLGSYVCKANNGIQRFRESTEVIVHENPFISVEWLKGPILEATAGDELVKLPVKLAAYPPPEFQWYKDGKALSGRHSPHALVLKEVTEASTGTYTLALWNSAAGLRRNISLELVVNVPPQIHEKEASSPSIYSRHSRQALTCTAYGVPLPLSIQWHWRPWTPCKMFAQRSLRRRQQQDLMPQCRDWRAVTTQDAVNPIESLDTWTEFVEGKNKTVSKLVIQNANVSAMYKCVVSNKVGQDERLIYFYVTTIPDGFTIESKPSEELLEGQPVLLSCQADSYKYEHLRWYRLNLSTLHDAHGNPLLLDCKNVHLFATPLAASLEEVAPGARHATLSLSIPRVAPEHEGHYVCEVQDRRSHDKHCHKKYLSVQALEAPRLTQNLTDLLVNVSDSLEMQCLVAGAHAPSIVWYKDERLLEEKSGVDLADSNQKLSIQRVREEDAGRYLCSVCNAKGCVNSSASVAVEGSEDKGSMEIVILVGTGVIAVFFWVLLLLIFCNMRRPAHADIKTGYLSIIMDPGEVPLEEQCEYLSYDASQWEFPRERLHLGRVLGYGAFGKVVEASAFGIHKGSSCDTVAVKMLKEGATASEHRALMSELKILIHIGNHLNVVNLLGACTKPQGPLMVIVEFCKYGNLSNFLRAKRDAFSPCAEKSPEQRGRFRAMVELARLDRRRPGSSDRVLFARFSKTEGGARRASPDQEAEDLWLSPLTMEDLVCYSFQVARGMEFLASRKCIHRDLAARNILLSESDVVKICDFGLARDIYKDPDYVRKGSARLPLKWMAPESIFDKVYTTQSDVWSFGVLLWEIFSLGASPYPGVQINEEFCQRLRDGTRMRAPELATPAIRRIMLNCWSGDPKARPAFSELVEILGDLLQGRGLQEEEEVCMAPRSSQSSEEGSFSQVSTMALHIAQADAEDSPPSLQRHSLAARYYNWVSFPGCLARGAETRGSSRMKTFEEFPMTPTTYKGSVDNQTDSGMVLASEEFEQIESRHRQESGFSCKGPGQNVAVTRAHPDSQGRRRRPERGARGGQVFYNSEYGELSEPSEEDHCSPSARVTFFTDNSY

[17] = biological target: Vascular endothelial growth factor receptor 3 (Homo sapiens) (UniProt P35916); details: at 1 µM
[18] = biological target: Macrophage colony-stimulating factor 1 receptor (Homo sapiens) (UniProt P07333); details: at 0.1 µM
Chain of Macrophage colony-stimulating factor 1 receptor (Homo sapiens) (P07333 whole entry): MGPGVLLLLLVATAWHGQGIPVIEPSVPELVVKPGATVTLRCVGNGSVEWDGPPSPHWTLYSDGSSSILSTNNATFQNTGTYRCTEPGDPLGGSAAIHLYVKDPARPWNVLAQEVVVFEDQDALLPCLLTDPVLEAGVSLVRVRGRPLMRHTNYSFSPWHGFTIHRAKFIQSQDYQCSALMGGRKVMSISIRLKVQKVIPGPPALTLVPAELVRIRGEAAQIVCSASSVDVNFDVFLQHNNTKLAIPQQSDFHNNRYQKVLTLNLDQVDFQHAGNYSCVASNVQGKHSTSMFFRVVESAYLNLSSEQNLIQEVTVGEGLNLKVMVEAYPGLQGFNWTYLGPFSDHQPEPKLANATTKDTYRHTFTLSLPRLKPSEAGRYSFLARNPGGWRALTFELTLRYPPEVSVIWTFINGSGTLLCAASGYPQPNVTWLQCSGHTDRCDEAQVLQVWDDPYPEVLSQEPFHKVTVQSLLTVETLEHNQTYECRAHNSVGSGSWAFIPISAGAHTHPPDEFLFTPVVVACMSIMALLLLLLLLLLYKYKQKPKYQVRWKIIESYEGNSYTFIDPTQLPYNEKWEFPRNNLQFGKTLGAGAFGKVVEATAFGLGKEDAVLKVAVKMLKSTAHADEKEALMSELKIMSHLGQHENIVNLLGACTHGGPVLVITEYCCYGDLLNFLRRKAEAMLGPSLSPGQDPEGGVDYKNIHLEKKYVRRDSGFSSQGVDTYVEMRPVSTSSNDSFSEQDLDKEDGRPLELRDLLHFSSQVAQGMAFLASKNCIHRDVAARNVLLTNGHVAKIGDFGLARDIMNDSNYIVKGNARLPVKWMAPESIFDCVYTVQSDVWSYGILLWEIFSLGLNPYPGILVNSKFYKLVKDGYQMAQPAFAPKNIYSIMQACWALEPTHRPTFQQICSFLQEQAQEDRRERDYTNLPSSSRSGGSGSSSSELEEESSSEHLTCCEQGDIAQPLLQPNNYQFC

[19] = biological target: Macrophage colony-stimulating factor 1 receptor (Homo sapiens) (UniProt P07333); details: at 1 µM
[20] = biological target: Tyrosine-protein kinase Fyn (Homo sapiens) (UniProt P06241); details: at 0.1 µM
Chain of Tyrosine-protein kinase Fyn (Homo sapiens) (P06241 2-537 limits assumed): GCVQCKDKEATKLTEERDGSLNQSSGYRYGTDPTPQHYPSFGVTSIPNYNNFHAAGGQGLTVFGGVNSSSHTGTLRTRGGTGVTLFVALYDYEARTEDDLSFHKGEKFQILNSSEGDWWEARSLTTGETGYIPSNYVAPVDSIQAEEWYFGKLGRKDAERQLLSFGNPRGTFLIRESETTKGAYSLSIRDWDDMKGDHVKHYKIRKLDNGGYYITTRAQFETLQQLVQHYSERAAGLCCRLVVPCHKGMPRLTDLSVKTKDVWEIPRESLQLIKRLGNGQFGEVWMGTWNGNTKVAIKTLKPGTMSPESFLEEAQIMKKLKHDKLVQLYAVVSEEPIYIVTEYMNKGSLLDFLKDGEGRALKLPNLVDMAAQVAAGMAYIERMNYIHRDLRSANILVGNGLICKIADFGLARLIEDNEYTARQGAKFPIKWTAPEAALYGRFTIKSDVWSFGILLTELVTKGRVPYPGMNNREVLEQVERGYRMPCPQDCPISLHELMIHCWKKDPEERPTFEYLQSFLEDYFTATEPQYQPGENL

Row | SMILES | inhibition [1] [%] | inhibition [2] [%] | inhibition [3] [%] | inhibition [4] [%] | inhibition [5] [%] | inhibition [6] [%] | inhibition [7] [%] | inhibition [8] [%] | inhibition [9] [%] | inhibition [10] [%] | inhibition [11] [%] | inhibition [12] [%] | inhibition [13] [%] | inhibition [14] [%] | inhibition [15] [%] | inhibition [16] [%] | inhibition [17] [%] | inhibition [18] [%] | inhibition [19] [%] | inhibition [20] [%]
1 | CS(=O)(=O)CCNCc1coc(-c2ccc3ncnc(Nc4ccc(OCc5ccccc5)cc4)c3c2)c1 | 4.57 | 2.15 | 3.07 | 4.2 | 2.21 | 1.54 | 2.23 | 2.37 | 3.98 | 8.97 | 15.4 | 4.26 | 5.02 | 5.49 | 4.15 | 4.45 | 2.92 | 0.22 | 7.42 | 1.47
2 | CCn1c(-c2nonc2N)nc2c(C#CC(C)(C)O)nc(OC[C@H](N)c3ccccc3)cc21 | 37.9 | 2.39 | 2.81 | 2.31 | 4.1 | -0.95 | 1.56 | 1.87 | 3.72 | 6.95 | 3.62 | 3.81 | 7.68 | 7.61 | 1.02 | 16.6 | 62.6 | 3.84 | 5.51 | 2.39
